Measured values reported in the supplement of paper PMC10849652.
Targets with a hit are over-represented here; the source holds about 7,900 in all. About 0.6% of all pairs of compound and target were hits.

How the values were obtained:
Experiment in all cases: log2 fold change, soluble protein after heating vs DMSO (PISA); higher = thermal stabilisation; K562 cells, 10 uM, 30 min; active = over 0.2 and 3.5 SD of the protein, either way, in both replicates (recomputed)
[1] = compound: CS(=O)(=O)c1ccc(-c2cnc(N)c(C(=O)Nc3ccccc3)n2)cc1
Summary of the method: (§1)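 K562 cells at 2×10^6 cells/mL were exposed to 10 μM compound for 30 min, then aliquots were heated for 3 min across 48°C-58°C, pooled, and extracted in PBS containing 0.5% NP-40 at 4°C. The supernatant after 21,000xg for 90 min was taken as soluble protein and measured by TMTpro 16plex LC-MS/MS with channel sums equalised. Thermal stability is reported relative to control samples, with values from duplicates. Fold changes are given on a log2 scale.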

crizotinib = compound: C[C@@H](Oc1cc(-c2cnn(C3CCNCC3)c2)cnc1N)c1c(Cl)ccc(F)c1Cl [crizotinib]
Summary of the method: as §1

[2] = compound: C[C@@H]1COCCN1C2=NC(=NC(=C2)C3(CC3)S(=O)(=O)C)C4=C5C=CNC5=CC=C4
Summary of the method: as §1

[3] = compound: C[C@H](C1=CC=C(C=C1)C(=O)NC2=C3C=CNC3=NC=C2)N
Summary of the method: as §1

duvelisib = compound: C[C@H](Nc1ncnc2nc[nH]c12)c1cc2cccc(Cl)c2c(=O)n1-c1ccccc1 [duvelisib]
Summary of the method: as §1

gandotinib = compound: Cc1cc(Nc2cc(CN3CCOCC3)c3nc(C)c(Cc4ccc(Cl)cc4F)n3n2)n[nH]1 [gandotinib]
Summary of the method: as §1

tozasertib = compound: Cc1cc(Nc2cc(N3CCN(C)CC3)nc(Sc3ccc(NC(=O)C4CC4)cc3)n2)n[nH]1 [tozasertib]
Summary of the method: as §1

[4] = compound: Cc1cc(SCc2sc(-c3ccc(C(F)(F)F)cc3)nc2C)ccc1OCC(=O)O
Summary of the method: as §1

doramapimod = compound: Cc1ccc(-n2nc(C(C)(C)C)cc2NC(=O)Nc2ccc(OCCN3CCOCC3)c3ccccc23)cc1 [doramapimod]
Summary of the method: as §1

ispinesib = compound: Cc1ccc(C(=O)N(CCCN)[C@@H](c2nc3cc(Cl)ccc3c(=O)n2Cc2ccccc2)C(C)C)cc1 [ispinesib]
Summary of the method: as §1

bafetinib = compound: Cc1ccc(NC(=O)c2ccc(CN3CC[C@H](N(C)C)C3)c(C(F)(F)F)c2)cc1Nc1nccc(-c2cncnc2)n1 [bafetinib]
Summary of the method: as §1

[5] = compound: Cc1cccc(CC(=O)N2CCc3c2ccc(-c2cn(C)c4ncnc(N)c24)c3F)n1
Summary of the method: as §1

nilotinib = compound: Cc1cn(-c2cc(NC(=O)c3ccc(C)c(Nc4nccc(-c5cccnc5)n4)c3)cc(C(F)(F)F)c2)cn1 [nilotinib]
Summary of the method: as §1

[6] = compound: Cc1nc(Nc2n[nH]c3c2CN(C(=O)N[C@H](CN(C)C)c2ccccc2)C3(C)C)c2sccc2n1
Summary of the method: as §1

dasatinib = compound: Cc1nc(Nc2ncc(C(=O)Nc3c(C)cccc3Cl)s2)cc(N2CCN(CCO)CC2)n1 [dasatinib]
Summary of the method: as §1

[7] = compound: Cc1ncc(-c2ccnc(Nc3ccc(S(C)(=O)=O)cc3)n2)n1C(C)C
Summary of the method: as §1

[8] = compound: Cn1cc(-c2ccc3c(c2)CCN3C(=O)Cc2cccc(C(F)(F)F)c2)c2c(N)ncnc21
Summary of the method: as §1

[9] = compound: Cn1cc(-c2ccc3nnc(C(F)(F)c4ccc5ncccc5c4)n3n2)cn1
Summary of the method: as §1

tipifarnib = compound: Cn1cncc1[C@@](N)(c1ccc(Cl)cc1)c1ccc2c(c1)c(-c1cccc(Cl)c1)cc(=O)n2C [tipifarnib]
Summary of the method: as §1

mubritinib = compound: FC(F)(F)c1ccc(/C=C/c2nc(COc3ccc(CCCCn4ccnn4)cc3)co2)cc1 [mubritinib]
Summary of the method: as §1

Measured: log2 fold change

DHX16 (UniProt O60231)
UniProt O60231, sequence (O60231 whole entry, looked up): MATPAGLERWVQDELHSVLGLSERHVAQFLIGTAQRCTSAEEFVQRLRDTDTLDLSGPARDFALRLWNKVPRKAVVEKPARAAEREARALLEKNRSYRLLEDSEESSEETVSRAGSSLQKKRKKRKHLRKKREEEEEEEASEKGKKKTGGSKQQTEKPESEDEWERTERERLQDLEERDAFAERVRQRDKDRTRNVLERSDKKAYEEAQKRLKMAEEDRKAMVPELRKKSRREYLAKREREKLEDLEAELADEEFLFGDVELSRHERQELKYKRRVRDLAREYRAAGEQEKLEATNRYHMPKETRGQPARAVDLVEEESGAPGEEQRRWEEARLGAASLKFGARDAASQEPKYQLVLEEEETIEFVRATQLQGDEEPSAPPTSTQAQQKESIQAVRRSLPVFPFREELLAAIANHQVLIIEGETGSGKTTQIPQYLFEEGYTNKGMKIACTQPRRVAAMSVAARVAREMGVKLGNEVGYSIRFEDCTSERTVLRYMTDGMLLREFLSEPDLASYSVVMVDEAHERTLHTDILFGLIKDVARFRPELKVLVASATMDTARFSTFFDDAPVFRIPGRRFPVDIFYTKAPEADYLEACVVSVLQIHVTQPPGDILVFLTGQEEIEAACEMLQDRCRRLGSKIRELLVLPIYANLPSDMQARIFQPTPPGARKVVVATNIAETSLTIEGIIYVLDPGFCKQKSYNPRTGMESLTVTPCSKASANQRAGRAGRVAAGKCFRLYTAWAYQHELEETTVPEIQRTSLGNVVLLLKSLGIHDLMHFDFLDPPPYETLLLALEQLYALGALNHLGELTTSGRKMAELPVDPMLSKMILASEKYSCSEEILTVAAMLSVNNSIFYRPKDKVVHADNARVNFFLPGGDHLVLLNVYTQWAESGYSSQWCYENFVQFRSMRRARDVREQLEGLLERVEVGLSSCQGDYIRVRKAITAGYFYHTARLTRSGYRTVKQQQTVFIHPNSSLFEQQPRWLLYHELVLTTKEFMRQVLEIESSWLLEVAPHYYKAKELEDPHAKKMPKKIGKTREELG
inactive: [1] 0.023 | crizotinib -0.013 | [2] 0.182 | [3] -0.03 | duvelisib -0.013 | gandotinib -0.06 | tozasertib -0.02 | [4] 0.053 | doramapimod -0.018 | ispinesib -0.01 | bafetinib 0.001 | [5] 0.044 | nilotinib -0.031 | [6] 0.019 | dasatinib -0.095 | [7] -0.006 | [8] 0.059 | [9] 0.002 | tipifarnib -0.04 | mubritinib 0.147

DDX27 (UniProt Q96GQ7)
inactive: [1] -0.039 | crizotinib -0.037 | [2] -0.064 | [3] 0.37 | duvelisib -0.145 | gandotinib 0.073 | tozasertib -0.12 | [4] 0.071 | doramapimod 0.135 | ispinesib 0.004 | [5] -0.093 | nilotinib -0.193 | [6] -0.051 | dasatinib 0.21 | [7] 0.3 | [8] -0.313 | [9] -0.151 | mubritinib -0.146

DEGS1 (UniProt O15121)
UniProt O15121, sequence (O15121 whole entry, looked up): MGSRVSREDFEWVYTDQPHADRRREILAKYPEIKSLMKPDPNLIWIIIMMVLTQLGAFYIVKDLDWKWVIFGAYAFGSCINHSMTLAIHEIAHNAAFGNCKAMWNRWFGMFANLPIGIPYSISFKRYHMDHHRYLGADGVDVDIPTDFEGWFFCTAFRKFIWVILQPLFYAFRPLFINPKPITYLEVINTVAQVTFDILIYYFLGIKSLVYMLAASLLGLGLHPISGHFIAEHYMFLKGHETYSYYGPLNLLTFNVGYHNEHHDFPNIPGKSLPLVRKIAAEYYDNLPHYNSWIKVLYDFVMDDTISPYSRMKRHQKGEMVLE
inactive: [1] 0.064 | [2] 0.062 | [3] -0.047 | duvelisib -0.017 | gandotinib 0.138 | tozasertib -0.07 | [4] -0.078 | bafetinib -0.032 | [5] -0.029 | nilotinib 0.04 | [6] -0.021 | dasatinib -0.1 | [7] -0.031 | [8] -0.07 | tipifarnib -0.026 | mubritinib 0.087

EPHB4 (UniProt P54760)
UniProt P54760, sequence (P54760 whole entry, looked up): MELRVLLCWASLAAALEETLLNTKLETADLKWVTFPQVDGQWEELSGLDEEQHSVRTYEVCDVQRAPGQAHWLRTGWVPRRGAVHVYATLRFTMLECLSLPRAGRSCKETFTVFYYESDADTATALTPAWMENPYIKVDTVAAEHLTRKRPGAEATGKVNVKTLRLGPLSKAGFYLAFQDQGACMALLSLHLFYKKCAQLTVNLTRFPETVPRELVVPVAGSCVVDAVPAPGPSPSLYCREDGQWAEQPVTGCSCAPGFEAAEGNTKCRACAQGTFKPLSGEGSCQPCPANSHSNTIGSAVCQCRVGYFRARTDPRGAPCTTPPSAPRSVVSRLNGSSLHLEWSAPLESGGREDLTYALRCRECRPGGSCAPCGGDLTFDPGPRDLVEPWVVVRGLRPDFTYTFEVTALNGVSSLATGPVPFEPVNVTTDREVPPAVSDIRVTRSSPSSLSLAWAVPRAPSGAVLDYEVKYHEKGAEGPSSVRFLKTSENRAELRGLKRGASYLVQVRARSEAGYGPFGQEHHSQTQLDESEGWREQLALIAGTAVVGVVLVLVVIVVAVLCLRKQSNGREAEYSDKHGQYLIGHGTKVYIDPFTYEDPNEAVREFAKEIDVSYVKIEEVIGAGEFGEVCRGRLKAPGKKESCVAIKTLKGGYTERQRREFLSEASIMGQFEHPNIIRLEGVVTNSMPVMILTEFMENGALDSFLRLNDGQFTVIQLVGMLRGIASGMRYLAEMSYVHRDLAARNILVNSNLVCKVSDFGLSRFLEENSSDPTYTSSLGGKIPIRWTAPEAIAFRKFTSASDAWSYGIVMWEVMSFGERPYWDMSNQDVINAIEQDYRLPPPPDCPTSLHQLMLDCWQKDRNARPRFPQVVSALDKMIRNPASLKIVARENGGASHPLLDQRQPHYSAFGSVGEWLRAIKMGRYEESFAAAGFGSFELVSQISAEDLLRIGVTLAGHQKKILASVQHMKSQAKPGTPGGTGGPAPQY
inactive: [1] 0.15 | ispinesib -0.016 | [9] -0.051 | tipifarnib -0.257 | mubritinib 0.176

DCAF4 (UniProt Q8WV16)
UniProt Q8WV16, sequence (Q8WV16 whole entry, looked up): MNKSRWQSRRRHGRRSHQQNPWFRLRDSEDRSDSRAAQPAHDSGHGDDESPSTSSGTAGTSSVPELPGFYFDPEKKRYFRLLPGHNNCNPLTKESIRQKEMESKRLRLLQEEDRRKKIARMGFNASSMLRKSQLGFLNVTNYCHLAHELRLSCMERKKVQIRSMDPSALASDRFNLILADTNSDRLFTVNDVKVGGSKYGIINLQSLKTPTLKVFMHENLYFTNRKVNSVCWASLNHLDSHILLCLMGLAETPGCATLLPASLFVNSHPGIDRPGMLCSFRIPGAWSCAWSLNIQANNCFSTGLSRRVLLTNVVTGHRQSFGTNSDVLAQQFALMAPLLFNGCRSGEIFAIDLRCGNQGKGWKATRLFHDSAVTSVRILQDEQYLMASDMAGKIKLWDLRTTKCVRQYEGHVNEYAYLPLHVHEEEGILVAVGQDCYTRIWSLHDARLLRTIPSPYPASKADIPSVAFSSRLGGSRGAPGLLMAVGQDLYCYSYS
active: [5] -0.423
inactive: [1] -0.06 | [2] 0.032 | duvelisib -0.302 | gandotinib 0.07 | [4] -0.056 | ispinesib -0.165 | nilotinib -0.204 | [6] -0.007 | dasatinib 0.11 | [7] -0.093 | [9] 0.079 | mubritinib 0.094

ELOVL7 (UniProt A1L3X0)
inactive: [2] 0.088 | [3] 0.037 | duvelisib -0.016 | tozasertib -0.018 | [4] 0.025 | dasatinib -0.088 | [8] -0.057

CYP24A1 (UniProt Q07973)
UniProt Q07973, sequence (Q07973 whole entry, looked up): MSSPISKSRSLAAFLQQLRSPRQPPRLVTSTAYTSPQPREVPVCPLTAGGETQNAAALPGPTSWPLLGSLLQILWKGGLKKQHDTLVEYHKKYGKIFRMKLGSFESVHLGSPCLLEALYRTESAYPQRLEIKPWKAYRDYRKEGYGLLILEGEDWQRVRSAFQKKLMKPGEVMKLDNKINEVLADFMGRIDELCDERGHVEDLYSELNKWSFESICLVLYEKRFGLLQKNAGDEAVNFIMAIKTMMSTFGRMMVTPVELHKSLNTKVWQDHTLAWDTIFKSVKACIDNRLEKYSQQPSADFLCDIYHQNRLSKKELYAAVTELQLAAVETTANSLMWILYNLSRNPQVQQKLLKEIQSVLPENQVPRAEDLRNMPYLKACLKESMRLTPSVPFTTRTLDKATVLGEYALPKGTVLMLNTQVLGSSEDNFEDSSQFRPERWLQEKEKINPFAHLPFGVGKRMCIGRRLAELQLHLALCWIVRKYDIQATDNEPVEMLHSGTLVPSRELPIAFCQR
inactive: crizotinib -0.043 | duvelisib -0.079 | gandotinib 0.535 | tozasertib -0.05 | [4] -0.13 | doramapimod 0.283 | ispinesib -0.244 | bafetinib 0.373 | [5] -0.049 | nilotinib 0.01 | [6] 0.167 | dasatinib 0.184 | [7] -0.105 | [9] -0.057 | tipifarnib 0.101 | mubritinib -0.074

DNAJB1 (UniProt M0R128)
inactive: [3] -0.018 | tozasertib -0.082 | bafetinib -0.252 | [8] -0.022

ERF (UniProt P50548)
inactive: [1] 0.173 | [2] -0.05 | gandotinib -0.29 | [5] 0.194
active: tozasertib -1.2

EGR1 (UniProt P18146)
inactive: [1] 0.063 | [2] 0.259 | [3] -0.518 | gandotinib -0.536 | tozasertib -0.131 | ispinesib 0.36 | bafetinib -0.257 | [5] 0.141 | nilotinib -0.001 | [6] -0.352 | [7] -0.295 | [8] -0.24 | [9] -0.106 | tipifarnib 0.139 | mubritinib -0.121

DBNL (UniProt Q9UJU6)
inactive: [3] -0.166 | [8] 0.308

EIF4G3 isoform 3 (UniProt O43432)
UniProt O43432, sequence (O43432 whole entry, looked up): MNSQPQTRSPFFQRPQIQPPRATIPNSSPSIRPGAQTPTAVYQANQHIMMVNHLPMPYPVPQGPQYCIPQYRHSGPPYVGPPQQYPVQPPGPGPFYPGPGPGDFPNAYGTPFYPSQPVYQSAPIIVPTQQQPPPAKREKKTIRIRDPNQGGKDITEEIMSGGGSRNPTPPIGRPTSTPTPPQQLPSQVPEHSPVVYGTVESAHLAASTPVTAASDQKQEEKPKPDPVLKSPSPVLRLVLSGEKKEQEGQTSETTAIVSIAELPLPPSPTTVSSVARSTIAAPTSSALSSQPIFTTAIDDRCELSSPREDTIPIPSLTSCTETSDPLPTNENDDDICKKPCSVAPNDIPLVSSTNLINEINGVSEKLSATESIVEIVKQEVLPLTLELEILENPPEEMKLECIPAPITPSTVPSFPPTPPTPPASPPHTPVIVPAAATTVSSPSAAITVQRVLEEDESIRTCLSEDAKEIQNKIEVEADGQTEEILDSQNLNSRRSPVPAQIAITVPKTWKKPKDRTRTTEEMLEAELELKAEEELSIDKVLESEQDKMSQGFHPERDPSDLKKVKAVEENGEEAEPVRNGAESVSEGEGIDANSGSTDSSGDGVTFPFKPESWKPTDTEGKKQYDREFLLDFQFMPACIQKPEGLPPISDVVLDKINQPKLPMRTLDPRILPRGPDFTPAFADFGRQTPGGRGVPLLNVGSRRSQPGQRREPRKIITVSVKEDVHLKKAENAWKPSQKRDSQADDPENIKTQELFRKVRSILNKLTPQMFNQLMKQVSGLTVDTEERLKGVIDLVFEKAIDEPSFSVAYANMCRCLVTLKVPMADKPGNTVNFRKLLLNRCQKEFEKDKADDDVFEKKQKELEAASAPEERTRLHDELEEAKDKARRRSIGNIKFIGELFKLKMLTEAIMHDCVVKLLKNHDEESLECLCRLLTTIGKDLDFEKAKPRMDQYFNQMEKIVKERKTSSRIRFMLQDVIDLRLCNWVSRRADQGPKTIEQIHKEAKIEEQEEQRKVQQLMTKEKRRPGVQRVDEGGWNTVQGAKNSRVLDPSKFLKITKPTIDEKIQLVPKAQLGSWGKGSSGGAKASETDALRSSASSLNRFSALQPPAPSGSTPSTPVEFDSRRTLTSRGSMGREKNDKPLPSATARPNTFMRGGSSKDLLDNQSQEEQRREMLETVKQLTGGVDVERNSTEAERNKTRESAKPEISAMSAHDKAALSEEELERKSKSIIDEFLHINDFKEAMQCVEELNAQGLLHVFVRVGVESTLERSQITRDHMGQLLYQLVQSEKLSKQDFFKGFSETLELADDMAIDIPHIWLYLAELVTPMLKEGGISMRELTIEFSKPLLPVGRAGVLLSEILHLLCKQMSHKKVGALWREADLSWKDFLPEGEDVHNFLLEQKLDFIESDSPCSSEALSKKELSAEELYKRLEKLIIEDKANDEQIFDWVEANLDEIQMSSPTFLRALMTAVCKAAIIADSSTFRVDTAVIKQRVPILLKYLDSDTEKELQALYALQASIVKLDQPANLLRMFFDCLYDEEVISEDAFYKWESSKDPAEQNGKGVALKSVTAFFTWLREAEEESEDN
inactive: [1] 0.053 | crizotinib -0.106 | [3] 0.074 | duvelisib -0.082 | tozasertib -0.013 | [4] 0.075 | doramapimod 0.013 | ispinesib -0.02 | bafetinib -0.01 | nilotinib -0.043 | [6] -0.12 | dasatinib -0.006 | [7] 0.052 | [8] -0.073 | [9] 0.056 | tipifarnib 0.083 | mubritinib -0.005
